# Screening results from PubChem BioAssay.
# Hits are enriched below; roughly 3.2% of the tested compounds scored in any of these assays.
# MEKK3 PB1 HTS: modulators (inhibitors or enhancers) of MEK5 binding to human MEKK3 PB1 domain; Q99759; 290,000 compounds, 1.4% hits; bead-based flow cytometry, Alexa488-MEK5 binding to MEKK3; actives lie on both sides; 0 = blocked by unlabeled MEK5, 100 = vehicle; binding response (% of control), % at 10 µM;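 active = binding response more than 3 SD above or below the average of its plate-row segment, actives on both sides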;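 also: Alexa488 bead fluorescence after subtracting the streptavidin-only scavenger bead signal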
# Target sequence (Q99759 whole entry, looked up, the tested form may be a part): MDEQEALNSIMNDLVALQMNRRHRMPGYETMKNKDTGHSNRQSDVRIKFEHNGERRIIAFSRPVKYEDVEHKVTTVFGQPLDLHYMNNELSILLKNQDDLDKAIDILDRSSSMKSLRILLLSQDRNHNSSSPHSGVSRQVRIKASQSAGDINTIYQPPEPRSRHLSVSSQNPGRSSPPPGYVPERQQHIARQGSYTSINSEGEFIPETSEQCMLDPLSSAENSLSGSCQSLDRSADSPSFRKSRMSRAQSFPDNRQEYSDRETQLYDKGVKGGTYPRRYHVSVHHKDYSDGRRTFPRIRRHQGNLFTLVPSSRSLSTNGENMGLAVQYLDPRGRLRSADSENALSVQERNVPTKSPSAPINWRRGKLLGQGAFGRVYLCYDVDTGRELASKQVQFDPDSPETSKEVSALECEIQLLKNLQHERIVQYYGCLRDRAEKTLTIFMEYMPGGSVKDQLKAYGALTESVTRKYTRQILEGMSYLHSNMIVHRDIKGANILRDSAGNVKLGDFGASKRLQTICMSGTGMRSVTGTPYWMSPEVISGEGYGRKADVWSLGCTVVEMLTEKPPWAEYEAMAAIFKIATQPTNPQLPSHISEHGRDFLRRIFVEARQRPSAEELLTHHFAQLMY
# NRP1-CendR mod: alters CendR peptide binding to human NRP-1; FAM-RPARPAR peptide binding to NRP-1, fluorescence polarization; inhibition, % at 25 µM; 360,000 compounds, 0.85% hits; AID 602438;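 active = inhibition or corrected inhibition above about 18%, plus a signal ratio from 0.5 to 1.5, limit read from the data, passing the limit was not always enough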
# SKN-1 inh: C. elegans SKN-1 inhibition; 360,000 compounds, 0.49% hits; AID 624304; C. elegans VP596 Pgst-4::GFP/RFP ratio, acrylamide-induced, 24 h; inhibition, % at 21.8 µM;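 active = interference check ratio from 0.5 to 1.5 plus GFP to RFP signal ratio inhibition reaching or exceeding a fixed threshold, cut at about 30% in these data, passing the limit was not always enough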
# MEKK2 mut-MEK5: signal of MEK5 binding to mutant human MEKK2 PB1 domain; bead flow cytometry, Alexa488-MEK5 binding to MEKK2 mutant; percent response, % at 10 µM; 290,000 compounds, 0.35% hits; in the data active = percent response above about 24%, passing the limit was not always enough
# MEKK2 WT-MEK5: raises or lowers MEK5 binding to wildtype human MEKK2 PB1 domain; Q9Y2U5; bead flow cytometry, Alexa488-MEK5 binding to MEKK2 WT; actives lie on both sides; binding response (% of control), % at 10 µM; 290,000 compounds, 1.1% hits; in the data active = binding response below about 67% or above about 130%
# MEKK2wt confirm: raises or lowers MEK5 binding to wildtype human MEKK2, retest | bead flow cytometry, Alexa488-MEK5 binding to MEKK2 WT; actives lie on both sides | shares compounds with MEKK3 PB1 HTS | AID 1892 | binding response (% of control), % at 10 µM | 5,900 compounds, 2.4% hits; in the data active = binding response below about 16% or above about 210%; inactive = in between
# MEKK2mut-MEK5: signal of MEK5 binding to mutant human MEKK2, retest; shares compounds with MEKK3 PB1 HTS; bead flow cytometry, Alexa488-MEK5 binding to MEKK2 mutant; percent response, % at 10 µM; 5,900 compounds, 2% hits; AID 1893; in the data active = percent response mostly above about 71%, no sharp cut-off; inactive = mostly below about 38%;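 also: higher means compound restores mutant binding toward wildtype level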
# MEKK3-MEK5 inh: confirmation of inhibitors of MEK5 binding to human MEKK3; bead flow cytometry, Alexa488-MEK5 binding to MEKK3; active compounds read low; shares compounds with MEKK3 PB1 HTS; AID 1894; 5,900 compounds, 1.8% hits; binding response (% of control), % at 10 µM;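 active = binding response below 72% of control, or above a set upper limit, though filed actives all read lower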;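 also: 100% = DMSO only wells and 0% = binding blocked by excess unlabeled MEK5; lower values mean stronger disruption of MEK5 binding to MEKK3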
# The depositor's hits bear a star; / = no result given; [ ] = another dose, or the depositor's remark.
SMILES,MEKK3 PB1 HTS,NRP1-CendR mod,SKN-1 inh,MEKK2 mut-MEK5,MEKK2 WT-MEK5,others
Cc1csc2c(NCCCN3CCOCC3)ncnc12,137.0*,16.9,-3.1,27.0,136.0,MEKK2wt confirm=104.0;MEKK2mut-MEK5=3.0;MEKK3-MEK5 inh=104.0
CC1(c2nnnn2C2CCCC2)CCC(=O)N1c1ccc2c(c1)OCCO2 (stereo not drawn),/,-8.9,18.7,/,/,
C#CCOCCOCCOCCNc1nc(N2CCN(C(=O)C(Cc3cc4ccccc4[nH]3)n3cc(C(N)Cc4ccc(O)cc4)nn3)CC2)nc(N2CCN(C(=O)C(CCC(=O)O)n3cc(C(N)C(C)CC)nn3)CC2)n1 (stereo not drawn),/,8.1,0.6,/,/,
COc1ccc(C[C@H]2CN3C(=NC[C@@H]3C(C)C)N2C[C@H](C)NC(=O)c2ccc(C)c(Br)c2)cc1,107.0,7.6,2.7,37.0,153.0*,MEKK2wt confirm=141.0;MEKK2mut-MEK5=19.0;MEKK3-MEK5 inh=108.0
O=[N+]([O-])c1ccc(-c2csc(N3CCc4ccccc4C3)n2)cc1,94.0,-0.7,10.9,-2.0,95.0,
CCN(Cc1ccccc1)c1ccc(/C=N/NC(=S)NC(C)C)cc1,59.0*[inhibitor],11.1,8.9,-1.0,82.0,MEKK2wt confirm=146.0;MEKK2mut-MEK5=19.0;MEKK3-MEK5 inh=107.0
O=C(Nc1ccc(C2=NCCN2)cc1)c1ccc(Cl)c(C(=O)Nc2ccc(C3=NCCN3)cc2)c1,66.0*[inhibitor],/,/,34.0,144.0*,MEKK2wt confirm=130.0;MEKK2mut-MEK5=12.0;MEKK3-MEK5 inh=102.0
Cc1cc(C)c(C)c(S(=O)(=O)N2CCN(C(=O)c3ccccc3OCc3c(C)noc3C)CC2)c1C,/,3.3,2.9,/,/,
CCN(CC)c1ccc(Nc2nc(N3CCOCC3)c3ccccc3n2)cc1,102.0,6.7,14.9,4.0,120.0,
CC1=C(C(=O)Nc2ccccc2)C(c2ccc(C)o2)n2c(s/c(=C/c3ccccc3)c2=O)=N1 (stereo not drawn),82.0*[inhibitor],-4.7,-8.5,-11.0,86.0,MEKK2wt confirm=96.0;MEKK2mut-MEK5=-4.0;MEKK3-MEK5 inh=99.0
COc1ccc(OC)c(S(=O)(=O)n2nc(C)cc2C)c1,135.0*,-8.8,7.6,7.0,125.0,MEKK2wt confirm=95.0;MEKK2mut-MEK5=-1.0;MEKK3-MEK5 inh=101.0
C=CCn1c(SCC(=O)N2N=C(c3ccco3)CC2c2ccco2)nnc1-c1ccncc1 (stereo not drawn),66.0*[inhibitor],-5.7,3.4,-1.0,94.0,MEKK2wt confirm=113.0;MEKK2mut-MEK5=12.0;MEKK3-MEK5 inh=106.0
CC(Nc1cc(C)cc(C)c1)=[N+](C)CCNS(=O)(=O)c1ccc(Cl)cc1,108.0,6.6,11.8,12.0,124.0,
CCOc1ccccc1N(CC(=O)NCCSc1ccccc1)S(C)(=O)=O,132.0*,0.8,1.4,1.0,119.0,MEKK2wt confirm=103.0;MEKK2mut-MEK5=0.0;MEKK3-MEK5 inh=107.0
C=Cn1cc[n+](CC(=O)c2ccc(Cl)c(Cl)c2)c1,95.0,7.6,12.9,3.0,99.0,
COc1ccc(-c2noc(C(=O)NCc3ccc(F)cc3)n2)cc1OC,96.0,36.7*,6.1,-5.0,100.0,
COc1cc(C(=O)NC2CC(C)CC(C)(C)C2)cc(OC)c1OC (stereo not drawn),/,-4.0,20.8,/,/,
COc1ccccc1N(CC(=O)NCCSc1ccccc1)S(C)(=O)=O,95.0,7.5,-1.3,-1.0,93.0,
Cc1ccc(S(=O)(=O)NC(=O)C2(C)CCN2C(=O)c2ccc(C(F)(F)F)nc2C)cc1 (stereo not drawn),/,2.3,15.7,/,/,
CCC(=O)N(C)CCc1cc2c(c(OC)c1/C=N/NC(=O)c1ccc(Br)cc1)OCO2,131.0*,9.7,15.8,0.0,99.0,MEKK2wt confirm=67.0;MEKK2mut-MEK5=-10.0;MEKK3-MEK5 inh=85.0
CC12CC3(C)CC(C)(C1)CC(C(=O)Nc1nn[nH]n1)(C2)C3,81.0*[inhibitor],1.0,17.4,-14.0,87.0,MEKK2wt confirm=91.0;MEKK2mut-MEK5=-4.0;MEKK3-MEK5 inh=99.0
CCOC(=O)C1CCCN(S(=O)(=O)c2cccs2)C1 (stereo not drawn),122.0*,-7.0,8.6,7.0,114.0,MEKK2wt confirm=97.0;MEKK2mut-MEK5=-7.0;MEKK3-MEK5 inh=97.0
COCCN(C(=O)CCC(=O)Nc1cc(C)on1)C(C(=O)NC1CCCC1)c1ccc(C(C)C)cc1 (stereo not drawn),101.0,11.1,-1.0,-1.0,97.0,
Cc1ccc(C2=NNC(=O)C(c3c[nH]c4ccccc34)C2)cc1 (stereo not drawn),128.0*,9.0,0.2,-1.0,116.0,MEKK2wt confirm=106.0;MEKK2mut-MEK5=2.0;MEKK3-MEK5 inh=102.0
CCC(C(=O)Nc1c(C)cccc1C)n1c(-c2cnc(C)cn2)nc2ccccc21 (stereo not drawn),/,-2.9,7.4,/,/,
SMILES,MEKK3 PB1 HTS,NRP1-CendR mod,SKN-1 inh,MEKK2 mut-MEK5,MEKK2 WT-MEK5,others
Cc1c(C(=O)OCC(=O)N2CCC(C)CC2)oc2ccccc12,/,-9.1,8.5,/,/,
CC1(C(=O)Nc2ccc3c(c2)OCCO3)CN(S(C)(=O)=O)CC(=O)N1C1CCCCCC1 (stereo not drawn),/,5.4,-9.9,/,/,
O=C(Cn1cnc2ccccc2c1=O)N1CCN(c2ccccc2)CC1,122.0*,4.8,-6.7,6.0,104.0,MEKK2wt confirm=102.0;MEKK2mut-MEK5=1.0;MEKK3-MEK5 inh=103.0
CN(C)c1ccc(-c2ccnc3c2CC(C)(C(=O)NCc2ccco2)O3)cc1 (stereo not drawn),/,0.0,8.4,/,/,
O=S(=O)(NN=C1CCCCCC1)c1ccccc1,101.0,-3.5,-7.3,3.0,104.0,
CC(C)(C)NC(=O)NC(=O)COC(=O)Cc1coc2ccc3ccccc3c12,143.0*,-4.5,3.7,1.0,112.0,MEKK2wt confirm=95.0;MEKK2mut-MEK5=-3.0;MEKK3-MEK5 inh=97.0
O=C(CNc1ccccc1)N/N=C/c1ccc([N+](=O)[O-])cc1,134.0*,-5.2,2.6,0.0,106.0,MEKK2wt confirm=100.0;MEKK2mut-MEK5=3.0;MEKK3-MEK5 inh=102.0
N#C/C(=C\c1ccc(C#N)cc1)C(=O)N1CCCC1,71.0*[inhibitor],-1.5,-4.5,-3.0,88.0,MEKK2wt confirm=103.0;MEKK2mut-MEK5=5.0;MEKK3-MEK5 inh=101.0
CCCc1nn(C)c(C(=O)Nc2cccc3ccccc23)c1Cl,131.0*,-3.6,8.7,1.0,107.0,MEKK2wt confirm=105.0;MEKK2mut-MEK5=0.0;MEKK3-MEK5 inh=109.0
C=CCCC(=O)N1C[C@H]2CON(C)[C@H]2C[C@H]1c1ccc(Br)cc1,/,-5.6,5.7,/,/,
COc1ccc(-n2c(N)c(-c3nc4ccccc4n3C)sc2=S)cc1,69.0*[inhibitor],1.2,-6.4,-13.0,82.0,MEKK2wt confirm=100.0;MEKK2mut-MEK5=-1.0;MEKK3-MEK5 inh=100.0
CC(C)CCNC(=O)Cc1csc(-c2ccccc2)n1,2.0*[inhibitor],-6.4,10.9,-46.0,3.0*[inhibitor],MEKK2wt confirm=92.0;MEKK2mut-MEK5=-6.0;MEKK3-MEK5 inh=91.0
Cc1noc(NS(=O)(=O)c2ccc(NC(=O)c3cc(F)c(F)c(F)c3F)cc2)c1C,/,-6.1,19.8,/,/,
Cc1ccc(C)c(S(=O)(=O)/N=C2\C=C(NS(=O)(=O)c3ccccc3)C(=O)c3ccccc32)c1,98.0,20.5,39.2*,-5.0,92.0,
Cc1n[nH]c(=S)n1-c1cccc(Cl)c1,74.0*[inhibitor],0.3,-2.9,-2.0,101.0,MEKK2wt confirm=107.0;MEKK2mut-MEK5=2.0;MEKK3-MEK5 inh=107.0
O=[N+]([O-])c1ccccc1CN1CCN(c2ncccn2)CC1,106.0,0.7,5.4,4.0,105.0,
Cc1sc2nc(CN3CCC(C)CC3)nc(Cl)c2c1C,161.0*,/,/,6.0,111.0,MEKK2wt confirm=97.0;MEKK2mut-MEK5=-3.0;MEKK3-MEK5 inh=95.0
COc1ccc2c(c1)C(=O)OC2CC(=O)O (stereo not drawn),9.0*[inhibitor],4.3,6.7,-15.0,14.0*[inhibitor],MEKK2wt confirm=105.0;MEKK2mut-MEK5=0.0;MEKK3-MEK5 inh=105.0
O=C(NCc1ccc2c(c1)OCO2)c1cccc(C(=O)NCc2ccc3c(c2)OCO3)c1,105.0,5.1,3.9,5.0,104.0,
CCOC(=O)c1ccc(NS(=O)(=O)c2c(C)n[nH]c2C)cc1,/,7.2,0.9,/,/,
COc1cc(/C=C/C(=O)OCC(=O)Nc2ccc(C)c(S(=O)(=O)N3CCCCC3)c2)ccc1O,147.0*,-12.4,4.2,0.0,108.0,MEKK2wt confirm=103.0;MEKK2mut-MEK5=-6.0;MEKK3-MEK5 inh=103.0
Cc1cccc(/C=N/n2c(-c3cc(-c4ccccc4)n[nH]3)n[nH]c2=S)c1,138.0*,18.4,1.3,0.0,101.0,MEKK2wt confirm=96.0;MEKK2mut-MEK5=-3.0;MEKK3-MEK5 inh=101.0
O=C(Nc1ccc(F)c(Cl)c1)c1ccc2sc([C@H]3C[C@H](O)[C@@H](CO)O3)nc2c1,/,-10.4,22.9,/,/,
COc1ccc(N2C(=O)CCC(C(=O)NCc3ccccn3)C2c2ccc(F)cc2)cc1 (stereo not drawn),110.0,-3.5,2.6,5.0,104.0,
O=[N+]([O-])c1ccc(NC(=S)NCC(c2cccnc2)N2CCOCC2)cc1 (stereo not drawn),93.0,-0.1,-0.5,-5.0,94.0,
